PTHR1 ag: activates the human parathyroid hormone receptor PTHR1. Q03431. AID 743266. HEK293 GP2 PTHR1 cells, GloSensor cAMP luminescence, 1 h. Potency, µM (titrated, usually from 115 µM), usual class: activators. hit rate 0.075% among 410,000; also: nearly all actives have a fitted effect of over 55% in size
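HEK-293-derived GP2 cells expressing PTHR1 and a GloSensor cAMP reporter, 3,000/well, plated overnight, given luciferin plus IBMX (each 0.5 mM as added) for 1 h at 37 °C, then compound for 1 h at 37 °C. Luminescence was read after 15 min at room temperature.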
D3 ag: agonists of human D3 dopamine receptor. D3R DiscoveRx beta-arrestin cells, luminescence, 90 min. max activation, %. hit rate 0.58% among 410,000. AID 652048; in the data active = max activation above about 30%
Target sequence (P35462 whole entry, looked up): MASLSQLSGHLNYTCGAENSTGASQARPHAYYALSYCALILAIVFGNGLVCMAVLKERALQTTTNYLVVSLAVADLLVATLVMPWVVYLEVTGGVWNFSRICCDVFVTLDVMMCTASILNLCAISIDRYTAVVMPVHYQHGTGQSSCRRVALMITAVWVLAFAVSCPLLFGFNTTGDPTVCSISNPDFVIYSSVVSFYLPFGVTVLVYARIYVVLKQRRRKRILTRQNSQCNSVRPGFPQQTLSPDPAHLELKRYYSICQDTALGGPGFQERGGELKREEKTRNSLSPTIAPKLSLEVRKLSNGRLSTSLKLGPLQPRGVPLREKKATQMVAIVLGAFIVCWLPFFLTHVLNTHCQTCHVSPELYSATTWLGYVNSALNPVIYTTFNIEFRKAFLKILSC
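Agonist-mode cell screen: cells plated at 1500/well and incubated overnight at 37 °C, then exposed to library compounds for 90 min at 37 °C. Detection reagent was added for 30–60 min at room temperature, and luminescence was read.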
B2AR arrestin: agonists driving beta-arrestin recruitment to human beta2-adrenergic receptor. Potency, µM (top dose mostly 46.1 µM), actives largely listed as activators. beta-arrestin recruitment to beta2AR, cell-based reporter. P07550. AID 492947. hit rate 0.02% among 330,000; also: nearly all actives have a fitted effect of over 65% in size
RGS4 inhibitor: blocks human RGS4-accelerated GTP hydrolysis | P49798 | Transcreener GDP fluorescence polarization, RGS4-accelerated GTP hydrolysis | AID 504845 | hit rate 0.039% among 390,000 | Potency, µM (highest dose often 114 µM), most hits filed as inhibitors; also: nearly all actives have a fitted effect of over 75% in size
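MLSMR compounds (23 nl, pin-transferred) preincubated 10 min at room temperature with a 500nM (2x) first reagent, then RGS4 at 900nM (2x) plus Transcreener GDP mix added; fluorescence polarization (620/688 nm) read before and after 90 min at 30 °C.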
D3 antag: blocks the human D3 dopamine receptor | D3R cells, DiscoveRx beta-arrestin luminescence, antagonist mode; hits give low values | P35462 | AID 652054 | max response, negative = inhibition, % | hit rate 2.5% among 360,000; in the data active = max response below about -50%; inconclusive = no clear call, values can overlap the other calls
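Cells plated overnight at 1500 cells/well, then exposed to library compounds with dopamine controls for 90 minutes at 37 degrees C. DiscoveRx reagent added for 30–60 minutes at room temperature; luminescence read, quantitative HTS format.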
BRCA1 expr act: activators of BRCA1 expression; MCF7-BRCA1-FFLuc reporter, luminescence, 48 h; response scale: scaled: vehicle 0%, 10 µM genistein 100%; Potency, µM (series often up to 46.1 µM), usual class: activators; hit rate 1.1% among 380,000; AID 624202; also: nearly all actives have a fitted effect of over 80% in size
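Reporter cells (MCF7, BRCA1 promoter-firefly luciferase) received library compounds across a concentration series for 48 h. End-point luminescence was measured and concentration-effect curves derived after normalization.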
Numbers stand for hits; i = inactive; ? = inconclusive; nt = no result given; [ ] = another dose, or the depositor's remark. Sampled rows, rich in hits. Any-hit rate of the full collection: about 3.7%. Unless noted, calls follow the shape of the dose curve; as a rule, active = well fitted curve in the direction sought with a large enough effect; inconclusive = small, poorly fitted or top-dose-only effect, or another doubt; inactive = no such curve, though single readings can be large; an effect the other way counts as inactive or inconclusive.

SMILES | PTHR1 ag | D3 ag | B2AR arrestin | RGS4 inhibitor | D3 antag | BRCA1 expr act
CCNC(=S)NCCN1CCCCC1 | i | i | i | i | i | i
CC(C)C(=O)Nc1cccc(COc2ccc(CN(Cc3ccccc3)C(=O)OC(C)(C)C)cc2)c1 | i | 36 | nt | i | i | i
CC1(C)CC(=O)c2cc(OCC(=O)NCCCN3CCN(c4ccc(F)cc4)CC3)ccc2O1 | i | i | i | i | -80.8 | i
CSc1nn(Cc2cccc(Cl)c2)c(N(C(C)=O)C(C)=O)c1S(=O)(=O)c1ccccc1 | i | i | nt | i | nt | i
COc1ccc2nc(SCC(=O)N3CCN(c4ccc(F)cc4)CC3)c(C#N)cc2c1 | i | i | i | i[11.4 µM] | -58 | i
c1ccc(Oc2cccc(CN3CCCCC3)c2)cc1 | i | i | i | i | i | i
CC(=O)c1ccc(OCC(O)CN2CCN(c3ccccn3)CC2)cc1 (stereo unspecified) | i | 55.9 | i | i | -55.0 | i
Clc1ccc(CNC2CCN(Cc3ccccc3)CC2)cc1 | i | i | i | i | i | i
Clc1ccccc1CSc1cc2c(nn1)-c1ccccc1CC2 | i | i | i | i[11.4 µM] | i | 3.98µM
Cc1ccc2nc3c(cc2c1)c(C)nn3-c1ccccc1 | i | i | i | i | i | i
CN1OC[C@@H]2CN(Cc3cc(Cl)cc(Cl)c3)[C@H](c3cccc(Br)c3)C[C@@H]21 | i | i | nt | i | i | i
CN(CCOc1cccc(C(F)(F)F)c1)Cc1ccccc1 | i | i | i | i | -87 | i
O=C(NCCc1ccccc1F)C1CC(=O)N(c2cccc(C(F)(F)F)c2)C1 (stereo unspecified) | i | i | nt | i | i | i
Cc1ccc(F)cc1NC(=O)CSCc1nc2sc(C)c(C)c2c(=O)[nH]1 | i | i | i | i | i | i
O=C(O)c1cccnc1Sc1ccccc1 | i | i | i | i | i | i
O=C(CCCOc1ccc(Cl)cc1Cl)Nc1ccccc1C(=O)O | i | i | i | i | i | 6.31µM
OC(CSc1ccccc1)CN1CCN(c2cccc(Cl)c2)CC1 (stereo unspecified) | i | i | nt | i | -85.1 | i
Cn1c(CN2CCCCC2)nc2cc(NS(=O)(=O)c3ccc(Cl)cc3)ccc21 | i | i | i | i | -65 | i
CCOc1ccc(CCNC(=O)C2CCN(c3ncnc4c3nc3n4CCCCC3)CC2)cc1 | i | 66 | nt | i | nt | nt
O=C(NCC1CCCCC1)c1ccc(F)cc1Cl | i | i | i | i | i | 5.6µM
CC(=O)Nc1ccc2c(c1)nc(CCN1CCC(C)CC1)n2C | i | i | i | i | ? | i
CCCOc1ccc(/C=N/Nc2ccccn2)cc1OC | i | i | i | i | i | i
C/C(=C(\CCO)SS/C(CCO)=C(\C)N(C=O)Cc1cnc(C)nc1N)N(C=O)Cc1cnc(C)nc1N | nt | i | nt | nt | nt | nt
NC1=NC(=O)S/C1=C\c1ccc(F)cc1 | i | i | i | i | i | i
Cc1ccc(OCc2cc(C(=O)NCCc3cccnc3)no2)cc1C | i | i | i | i | i | 11µM
SMILES | PTHR1 ag | D3 ag | B2AR arrestin | RGS4 inhibitor | D3 antag | BRCA1 expr act
Cc1ccc(N(CC(=O)Nc2ccc(C)c(F)c2)S(=O)(=O)c2c(C)n[nH]c2C)cc1 | i | i | nt | i | nt | i
CCc1ccc(NC(=O)Cc2csc(COc3cccc(C)c3)n2)cc1 | i | i | nt | i | nt | nt
COc1ccc(-c2csc(N(CCCN(C)C)C(=O)c3ccc(C)cc3)n2)cc1 | i | i | i | i | i | i
N#CC(C#N)=C1C=CC=CN1/C(=C\c1ccco1)C(=O)c1ccc(Cl)cc1 | i | i | i | i | -108 | i
CC(C)CC(=O)Nc1nnc(S(=O)(=O)N2c3ccccc3CC2C)s1 (stereo unspecified) | i | i | i | i | i | i
COc1cccc(C(=O)Nn2cnnc2)c1 | i | 31 | i | i | i | i
CCn1c(SCCN2CCCCC2)nnc1-c1ccc(S(=O)(=O)N2CCOCC2)cc1 | i | i | i | i | -74 | i
CS(=O)(=O)Nc1cccc(C(=O)OCCCOc2ccc(F)cc2)c1 | i | 74 | i | i | i | i
